Screening data as filed in PubChem BioAssay.
DAX1 inh-1: inhibitors of human orphan nuclear receptor DAX1 (NR0B1). HEK293 Gal4-DAX1 luciferase reporter, luminescence. inhibition, % at 6.75 µM. hit rate 0.99% among 340,000;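 active = inhibition above the mean over all tested compounds plus 3 SD, cut at about 4.2% in these data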;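 note: inhibition shows as a rise in luminescence from relieved DAX1 repression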
DAX1 inh-2: DAX1 (NR0B1) inhibition, primary screen. HEK293T StAR-luciferase reporter, SF-1/DAX-1 repression relief. inhibition, % at 6.8 µM. hit rate 1.1% among 370,000;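 active = inhibition above the mean over all tested compounds plus 3 SD, cut at about 3.6% in these data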;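 note: higher inhibition means more luminescence from relief of DAX-1 repression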
AHR act: human AHR activation. P35869. AHR-responsive luciferase reporter cells, luminescence. activation, % at 5 µM. hit rate 2.5% among 320,000. AID 2796; in the data active = activation above about 47%
hcDAF12 agonist: activates DAF-12 receptor from parasite H. contortus; activation, % at 6.8 µM; HEK293 hcDAF-12 lit1-tk-luc reporter, luminescence; 0% DMSO, 100% Δ7-dafachronic acid; hit rate 1.4% among 370,000;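 active = activation above the mean of all tested compounds plus 3 SD, cut at about 5.5% in these data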
hgDAF12 agonist: activates the H. glycines DAF-12 receptor ligand-binding domain; HEK293 GAL4-hgDAF12 UAS-luciferase reporter, agonist luminescence; normalized to butyrate control; activation, % at 6.8 µM; hit rate 1.8% among 370,000; AID 687014;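 active = activation above a cutoff set at the mean of all screened compounds plus 3 SD, cut at about 10% in these data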
ssDAF12 agonist: activates DAF-12 receptor from parasite S. stercoralis; HEK293 ssDAF-12/GRIP1 lit1-tk-luc reporter, luminescence; % of 3 µM dafachronic acid response; hit rate 1% among 370,000; activation, % at 6.8 µM; AID 652126;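 active = activation above the mean over all tested compounds plus 3 SD, cut at about 0.9% in these data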
A number is an active result; i = inactive; nt = no result given. Sampled rows, rich in hits. Any-hit rate of the full collection: about 5.7%.

SMILES	DAX1 inh-1	DAX1 inh-2	AHR act	hcDAF12 agonist	hgDAF12 agonist	ssDAF12 agonist
Cc1ccc2nc(SCC(=O)NC3CC3)[nH]c2c1	i	i	i	i	i	i
[O-][n+]1ccc(C(O)c2ccccc2)cc1 (stereo not drawn)	5.1	i	i	i	i	i
COc1ccc(C(=O)NCCS(=O)(=O)N2CCCC2)cc1	i	i	i	6.1	i	i
O=C(NCCCN1CCCC1=O)c1ccc(Cl)c(S(=O)(=O)N2CCCCC2)c1	i	i	i	i	i	i
CCOc1ccc(C(=O)NC2CCN(C(=O)Nc3ccc(F)cc3)CC2)cc1	i	i	i	i	i	i
N/C(=N\OC(=O)c1ccco1)c1cccc(Br)c1	i	i	i	6.1	i	i
N#C/C(=C\c1cccnc1)C(=O)Nc1ccc(S(N)(=O)=O)cc1	i	i	nt	i	i	i
Cn1c(=O)c2c(ncn2CC(=O)N2CCN(C(=O)c3ccco3)CC2)n(C)c1=O	i	i	i	i	i	i
COc1ccc2[nH]c3c(c2c1)CCN1C(=O)C(CC(=O)NCC24CC5CC(CC(C5)C2)C4)C[C@H](C(=O)N(C(C)C)C(C)C)[C@@]31C (stereo partly drawn)	i	i	nt	i	i	i
COC(CN(C)C(=O)c1cn(C)c2ccc(S(=O)(=O)N(C)C3CCCCC3)cc2c1=O)OC	i	i	i	i	i	i
O=C(Nc1cccc(-c2nc3cccnc3s2)c1)c1cccnc1Cl	i	i	i	i	i	i
CC1CCCC(C)N1S(=O)(=O)c1ccc(Cl)cc1 (stereo not drawn)	4.7	i	i	i	i	i
Clc1nc2c(-c3ccccc3)nnn2c2ccccc12	i	i	52	i	i	i
Cn1nccc1C(=O)Oc1cccc(/C=N/NC(=O)c2ccccc2O)c1	i	i	69	i	i	i
COc1ccc(-c2cn(-c3cccc(C)c3)c(=O)[nH]2)cc1OC	i	i	i	i	i	i
COc1ccc(N/C(N)=N/c2nc(C)cc(C)n2)c(OC)c1	i	i	63	i	i	i
CCn1nnnc1SCC(=O)Nc1ccc(F)cc1	i	i	i	i	i	i
O=C(OCc1cc(=O)n2ccsc2n1)c1ccc(O)cc1O	i	i	i	i	i	i
CNC(=O)c1sccc1-n1cccc1	i	i	i	i	i	i
O=C(COc1nncc2ccccc12)Nc1c(F)c(F)c(F)c(F)c1F	i	i	i	i	i	i
O=C(NCc1cccs1)c1nc(-c2cccs2)no1	4.3	i	i	i	i	i
Oc1ccc(Br)cc1-c1cc(-c2ccc(Cl)cc2)n[nH]1	i	i	49	i	i	i
Cc1ccc(Cc2c(-c3ccccc3)nc3c(Cl)cc(C(F)(F)F)cn23)cc1	nt	i	nt	i	i	1.7
Clc1ccccc1CSc1ncn(-c2ccccc2)n1	i	i	68	i	11	i
Cc1ccc(C(=O)Nc2sc(C(=O)N(C)C)c(C)c2C#N)cc1	i	i	i	i	i	i
SMILES	DAX1 inh-1	DAX1 inh-2	AHR act	hcDAF12 agonist	hgDAF12 agonist	ssDAF12 agonist
O=C(/C=C/c1ccccc1O)c1ccccc1	i	i	nt	i	i	i
COc1ccc(Nc2nc(-c3sc(NC(C)=O)nc3C)cs2)cc1	nt	nt	i	nt	nt	nt
O=C(N/N=C1/CC2C=CCC12)c1ccco1 (stereo not drawn)	i	i	i	i	11.4	1.0
CC(C)c1ccc(NC2CCCN(C(=O)c3ccoc3)C2)cc1 (stereo not drawn)	i	i	i	i	i	i
Cc1ccc(C)c(NC(=O)CN(C)C(=O)COc2cccc3c2OC(C)(C)C3)c1	i	i	i	i	i	i
Cc1ccc(C(=O)NCC(=O)OC(C)C(=O)Nc2ccccc2[N+](=O)[O-])s1 (stereo not drawn)	i	3.6	i	i	i	i
CCCCC1(c2ccc(F)cc2)NC(=O)N(CC(=O)Nc2ccc(N3CCOCC3)cc2)C1=O (stereo not drawn)	i	i	i	i	i	i
O=C(CCNC(=O)c1ccco1)Nc1nc(-c2ccccc2)cs1	nt	i	i	6.4	i	1.0
COc1ccc(N2CCN(C(=O)CCS(=O)(=O)c3ccc4c(c3)NC(=O)CO4)CC2)cc1	i	i	i	i	i	i
CCCCc1nc2cc(C(=O)N3CCNC(=O)C3)ccc2o1	i	i	i	i	i	i
CCOC(=O)c1c(-c2ccccc2)nc2ccc(C)cn12	i	i	i	i	i	i
Cc1c(-n2c(O)c(C3=c4ccccc4=NC3=O)sc2=S)c(=O)n(-c2ccccc2)n1C	i	i	i	5.6	i	i
Cc1nn(-c2ccccc2)c2sc(C(=O)N3CCN(Cc4ccccc4)CC3)cc12	nt	i	nt	i	i	i
O=C(O)CCc1ccc(-c2ccccc2)n1CC(=O)O	i	i	i	i	i	i
COc1ccccc1-n1c(SC(C)C(=O)NCC2CCCO2)nc2cc(Cl)ccc2c1=O (stereo not drawn)	i	i	59	i	i	i
O=C(N/N=C/c1ccoc1)c1ccccc1O	i	3.7	i	i	i	i
COc1cc(/C=N/N=C(/N)c2nonc2N)cc(Br)c1OCc1cccc(C)c1	i	i	i	i	i	i
CN(C(=O)c1cccc(NC(=O)Cc2ccc(NC(=O)C3CCCN(C(=O)C4CCCC4)C3)cc2)c1)C1CC1 (stereo not drawn)	i	i	nt	i	i	i
COc1cc(CNc2cccc(F)c2)cc(Br)c1O	i	i	i	i	i	1.5
O=C(CSc1cccc2cccnc12)OCC(=O)c1ccccc1	4.5	i	i	i	i	i
CC(C)CC(NC(=O)C1CCC(=O)N1)C(=O)NC(CC(C)C)C(=O)N1CCCC1C(N)=O (stereo not drawn)	i	i	i	i	i	i
COc1ccc2nc(NNC(=O)COc3ccccc3)sc2c1	i	i	72	i	i	i
CNC(=O)c1ccsc1NC(=O)CCS(=O)(=O)c1ccccc1	i	i	i	i	i	i
[O-]c1n[n+](-c2ccc(Cl)cc2Cl)cc2ccccc12	4.4	i	i	i	i	i
Cc1csc(NS(=O)(=O)c2cccc([N+](=O)[O-])c2)n1	6.1	i	i	i	i	i
SMILES	DAX1 inh-1	DAX1 inh-2	AHR act	hcDAF12 agonist	hgDAF12 agonist	ssDAF12 agonist
CCCOc1ccc(F)cc1-c1cc(C(=O)Nc2ccc(C)c(NS(C)(=O)=O)c2)[nH]n1	nt	i	nt	i	i	i
O=C(/C=C\c1cn(-c2ccccc2)nc1-c1ccccc1)Nc1nccs1	i	i	73.0	i	i	i
NC(=O)c1ccc(Oc2ccc(C(N)=O)cc2)cc1	5.2	i	i	i	i	i
O=C(NCC(=O)N1CCN(C(=O)c2ccco2)CC1)c1ccccc1	i	i	i	i	i	1.0
NS(=O)(=O)c1ccc(CNC(=O)/C=C/c2ccccc2[N+](=O)[O-])cc1	4.4	i	i	i	i	i
c1ccc(SCCCCNC2CCCC2)cc1	i	i	i	i	i	1.7
